{"source": "the supplement of paper PMC8540655", "note": "Values without a mark were called inactive.", "data": [{"test_system": "Aedes aegypti larvae", "experiment": "larval motility relative to same well at 0 h (fraction); higher = more motile (less active compound), active = 0.4 or less", "conditions": "10 µM; 24 h", "summary_of_the_method": "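Relative motility is the score of a well divided by its own score at the first recording. Movies were made with INVAPP at 0, 2 and 24 h, each having 200 frames at 100 ms intervals. Larvae of Aedes aegypti, from 18–24 h hatches in pond salt solution with yeast at 25 °C, sat at about 10 per well (100 µL) in 96-well plates with compounds at 10 µM and 1% v/v DMSO. Solvent and larvicide control wells were included on every plate, and values are medians of three independent larval batches.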", "values": [{"smiles": "Fc1ccc(-n2cc(Cn3c(-c4cccc(F)c4)nc4ccccc43)nn2)cc1", "larval motility": 0.415}, {"smiles": "CC(C)Nc1ncnc2c1cnn2-c1ccc(Cl)cc1", "larval motility": 0.773}, {"smiles": "O=C(Cn1cnc2ccccc2c1=O)Nc1ccccc1", "larval motility": 0.782}, {"smiles": "CC(C)(C)c1cc(CCC(=O)N2CCC2)cc(C(C)(C)C)c1O", "larval motility": 0.774}, {"smiles": "O=C(NCc1ccc(F)cc1)c1c(O)c2ncccc2[nH]c1=O", "larval motility": 0.908}, {"smiles": "O=c1oc2ccc(Br)cc2cc1CSc1ncc[nH]1", "larval motility": 0.972}, {"smiles": "Nc1cccc(-c2nc(N)nc(NC3Cc4ccccc4C3)n2)c1", "larval motility": 0.803}, {"smiles": "Nc1nc(NC2Cc3ccc(F)cc3C2)nc(N2CCCCC2)n1", "note": "(stereo not given)", "larval motility": 0.628}, {"smiles": "O=C(O)[C@H]1C2CCC(CC2)[C@@H]1Nc1nc(-c2c[nH]c3ncc(F)cc23)ncc1F", "larval motility": 1.17}, {"smiles": "OC(Cn1cncn1)(Cn1cncn1)c1ccc(F)cc1F", "larval motility": 0.875}, {"smiles": "CC(C)(C)c1cc(C(=O)/C(C#N)=N/Nc2cccc(Cl)c2)no1", "larval motility": 1.21}, {"smiles": "O=c1cc(Nc2ccc3ccccc3c2)[nH]c(=O)[nH]1", "larval motility": 0.778}, {"smiles": "O=C(O)C[C@H]1CC[C@H](c2ccc(-c3ccc(Nc4ccc(C(F)(F)F)nc4)cn3)cc2)CC1", "larval motility": 0.489}, {"smiles": "COc1cc(C(C(=O)NC2CCCCC2)N(C(=O)Cc2c[nH]c3ccccc23)c2ccc(C(C)C)cc2)cc(OC)c1OC", "note": "(stereo not given)", "larval motility": 1.32}, {"smiles": "COc1ccc(SC(=O)N[C@H](CCC(=O)O)C(=O)O)cc1", "larval motility": 0.93}, {"smiles": "OCCCCn1cnc2c(O)nc(NCc3ccc(Cl)c(Cl)c3)nc21", "larval motility": 0.79}, {"smiles": "N#C/C(=C1/SC[C@H](c2ccc(Cl)cc2Cl)S1)n1ccnc1", "larval motility": 1}, {"smiles": "O=P(O)(O)C(CCCc1cccc(Oc2ccccc2)c1)S(=O)(=O)O", "note": "(stereo not given)", "larval motility": 0.88}, {"smiles": "COc1cc(NS(=O)(=O)c2ccc(C)cc2)c2ncccc2c1", "larval motility": 0.666}, {"smiles": "O=C(Nc1nnc(-c2ccc(Cl)cc2)o1)c1nc2ccccc2s1", "larval motility": 1.05}, {"smiles": "COc1ccc2cc3[n+](cc2c1OCCN(CCn1cncn1)Cc1ccc(F)cc1F)CCc1cc2c(cc1-3)OCO2", "larval motility": 0.778}, {"smiles": "COc1ccc(NC(=O)c2cc3ccccn3n2)cc1", "larval motility": 0.782}, {"smiles": "Oc1c(C(Nc2ccccn2)c2ccccc2)ccc2cccnc12", "note": "(stereo not given)", "larval motility": 1.07}, {"smiles": "CCc1nc(N)nc(N)c1C#CC(C)c1cc(OC)cc(-c2ccncc2)c1", "note": "(stereo not given)", "larval motility": 0.417}, {"smiles": "O=C(CCc1ccc2c(c1)OCO2)NCc1ccc(-c2ccccc2F)cc1", "larval motility": 0.677}, {"smiles": "O=c1[nH]c(=O)n(Cc2cccc(Oc3ccccc3)c2)cc1Nc1ccccc1", "larval motility": 0.791}, {"smiles": "Nc1cc(N)c2nc(-c3ccccc3)c(Nc3ccc(F)cc3)nc2c1", "larval motility": 0.892}, {"smiles": "CCOC(=O)Nc1cc(NC(C)CC(C)CN(CC)CC)c2nc(-c3ccccc3)c(-c3ccccc3)nc2n1", "note": "(stereo not given)", "larval motility": 1.04}, {"smiles": "CCC[C@@H]1C[C@@H](C(=O)N[C@@H]([C@H]2O[C@H](SC)[C@H](O)[C@@H](O)[C@H]2O)[C@H](C)Cl)N(C)C1", "larval motility": 0.885}, {"smiles": "O=C(O)/C=C/C=C/c1cccc(Oc2cc(Cl)cc(Cl)c2)c1", "larval motility": 0.995}, {"smiles": "O=c1ccc2ncc(=O)n3c2n1CC3CN1CCC(NCc2cc3c(cn2)OCCC3)CC1", "note": "(stereo not given)", "larval motility": 0.964}, {"smiles": "CN(C(=O)C1(c2ccc(Cl)cc2)CCC1)c1ccccc1", "larval motility": 1.21}, {"smiles": "CC1(C)CC(NC(=O)C(=O)Nc2ccc(Cl)cc2)CC(C)(C)N1", "larval motility": 0.896}, {"smiles": "O=C1c2cccc3cccc(c23)C(=O)N1CC1CO1", "note": "(stereo not given)", "larval motility": 0.936}, {"smiles": "CN(C)CCCNC(=O)c1ccc(-c2cc(O)c3ncccc3c2)cc1", "larval motility": 0.683}, {"smiles": "CCc1cc(O)c(Oc2cccnc2N)cc1F", "larval motility": 1.42}, {"smiles": "Cc1ncc([N+](=O)[O-])n1CC(C)O", "note": "(stereo not given)", "larval motility": 1.55}, {"smiles": "CC(C)n1cnc2c(NCc3ccccc3)nc(NCc3ccccc3)nc21", "larval motility": 1.42}, {"smiles": "CC(C)(C)c1cccc(-c2nc3cc(C(=N)N)ccc3[nH]2)c1O", "larval motility": 0.466}, {"smiles": "C[C@H](Cn1cnc2c(N)ncnc21)OCP(=O)(O)O", "larval motility": 1.07}]}]}
